Sampled rows, rich in hits. Any-hit rate of the full collection: about 11%.
IMPase Li cell: IMPase inhibition in cells with lithium potentiation. 210,000 tested, 0.35% active. AID 1457. CHO-M1 cells, IP1 TR-FRET (IP-One), carbachol + lithium. Potency, µM (titrated, usually from 59.4 µM), for the others: top-dose activity, negative = IMPase inhibition, most hits filed as inhibitors; active means well fitted curve in the direction sought with a large enough effect; inconclusive means small, poorly fitted or top-dose-only effect, or another doubt; inactive means no such curve, though single readings can be large; an effect the other way counts as inactive or inconclusive;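 further: IP1 builds up when IMPase is blocked and the TR-FRET signal falls; potency means the concentration at half of the fitted maximal effect; plate controls were basal vehicle for no effect and high inhibitor control for full effect; nearly all actives have a fitted effect of over 50% in size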
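CHO cells stably expressing M1 receptor (2000/well, cultured 16–30 h) treated 30 min at 37C with compound plus low lithium. Cytosolic IP1 by TR-FRET (665/620 ratio and 620 channel) after 10 min lysis; AC50 by Hill fit.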
12-hLO inh: inhibitors of human 12-lipoxygenase (ALOX12) | P18054 | 150,000 tested, 0.12% active | AID 1452 | Potency, µM (top dose mostly 57.1 µM), inactives show top-dose activity change, negative = inhibition, actives largely listed as inhibitors | purified 12-hLO, xylenol orange hydroperoxide absorbance; active means well fitted curve in the direction sought with a large enough effect; inconclusive means small, poorly fitted or top-dose-only effect, or another doubt; inactive means no such curve, though single readings can be large; an effect the other way counts as inactive or inconclusive; further: potency means the concentration at half of the fitted maximal effect; nearly all actives have a fitted effect of over 55% in size
Target sequence (P18054 whole entry, looked up): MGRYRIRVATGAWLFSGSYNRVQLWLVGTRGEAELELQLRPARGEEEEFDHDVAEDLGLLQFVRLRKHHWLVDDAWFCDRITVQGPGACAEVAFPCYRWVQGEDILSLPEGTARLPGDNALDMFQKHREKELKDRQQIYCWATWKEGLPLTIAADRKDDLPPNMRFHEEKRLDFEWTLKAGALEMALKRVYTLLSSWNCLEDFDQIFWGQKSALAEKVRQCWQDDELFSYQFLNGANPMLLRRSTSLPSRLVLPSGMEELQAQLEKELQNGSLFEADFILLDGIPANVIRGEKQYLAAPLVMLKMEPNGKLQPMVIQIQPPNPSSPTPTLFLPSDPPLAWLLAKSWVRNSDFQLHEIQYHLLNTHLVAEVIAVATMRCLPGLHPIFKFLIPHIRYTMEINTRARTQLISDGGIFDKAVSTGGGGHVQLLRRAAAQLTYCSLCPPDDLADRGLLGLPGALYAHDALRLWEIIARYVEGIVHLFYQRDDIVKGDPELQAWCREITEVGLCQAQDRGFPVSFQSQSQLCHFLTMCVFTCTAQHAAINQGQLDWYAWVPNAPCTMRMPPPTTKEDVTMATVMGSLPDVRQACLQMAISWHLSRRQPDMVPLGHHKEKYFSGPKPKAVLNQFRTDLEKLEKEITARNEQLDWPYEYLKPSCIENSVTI
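Xylenol orange chromogenic assay: hydroperoxide from 12hLO oxidises Fe(II), giving red-shifted Fe(III)-XO absorbance. Conditions: 150 nM enzyme, 40 uM arachidonic acid, 25 mM Hepes pH 7.0, 0.01% Triton X-100, 30 min, room temperature.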
IMPase inh: membrane-permeable compound that blocks inositol monophosphatase; CHO-M1 cells, IP1 accumulation, HTRF TR-FRET ratio; 120,000 tested, under 10 active; inhibition (IP1 accumulation), % at 46.1 µM; P97697; AID 901; active means well fitted curve in the direction sought with a large enough effect in the signal ratio, not every such curve was filed as active; inconclusive means small, poorly fitted or top-dose-only effect, or a change in a side signal; inactive means no such curve, though single readings can be large or run the other way; the % refers to the signal ratio;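 further: cells stimulated with carbachol in lithium chloride buffer; plate controls were DMSO basal wells for no effect and reference inhibitor wells for full effect; higher means more IMPase inhibition seen as more IP1 and lower FRET ratio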
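CHO-M1, 2000 cells/well, cultured 16–30 h; cpd up to 46 uM; carbachol (50 uM solution, stimulation buffer w/ 50 mM LiCl, pH 7.4), 30 min 37C; IP-One TR-FRET, 10 min RT; Ex 320/Em 665, 620; Hill-fit AC50.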
PNC inhibitor: inhibitors of perinucleolar compartment assembly. 140,000 tested, 3.1% active. PC3M PTB-GFP, PNC prevalence imaging, 16 h; hits give low values. activity change (PNC), negative = inhibition, % at 10 µM. AID 2417;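 active means readout at or below -70, meaning at least 70% loss of cells showing the perinucleolar compartment, a nuclear body marking cancer cells; inconclusive means readout between -30 and a set limit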;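 further: plate controls were DMSO wells for no effect and camptothecin positive control wells for full effect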
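PC3M cells stably expressing PTB-GFP, 750–1000 cells/well, treated 16 h at 37 °C with compound (23 nl of library stock), in duplicate. After paraformaldehyde fixation and Hoechst stain, imaged at 20x; PNC prevalence scored by image analysis.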
HPGD inh: inhibitors of human 15-hydroxyprostaglandin dehydrogenase (HPGD) | purified HPGD, NADH fluorescence kinetic, PGE2 substrate | Potency, µM, inactives show top-dose activity change, negative = inhibition, actives largely listed as inhibitors | 150,000 tested, 4.3% active | AID 894; further: potency means the concentration at half of the fitted maximal effect
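NADH formation kinetics: reaction with 30 uM PGE2 and 1 mM NAD+ (final), 20 nM enzyme, Tris-HCl pH 8 with Tween 20, after 15 min compound preincubation at room temperature. Fluorescence change, last versus first of five reads.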
ALDH1A1 block: inhibitors of human aldehyde dehydrogenase 1A1; P00352; Purified ALDH1A1, NADH fluorescence, propionaldehyde substrate; Potency, µM (top dose mostly 75.3 µM), for inactives: at the top dose activity, negative = inhibition, actives largely listed as inhibitors; 220,000 tested, 7.3% active; AID 1030;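 further: potency means the concentration at half of the fitted maximal effect; plate controls were no enzyme wells and a reference inhibitor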
Active calls of the source: *; ? = inconclusive; / = not tested or not shown; ! = not active in a repeat; [ ] = another dose, or the depositor's remark. Unless noted, the call rests on the fitted dose curve; in most records, active means well fitted inhibition curve with a large enough effect (not every such curve was filed as active); inconclusive means small, poorly fitted or top-dose-only effect, or another doubt; inactive means no such curve, though single readings can be large or run the other way. Unless noted, on the % scale 0 is the no-effect control and ±100 the full control effect.

SMILES	IMPase Li cell	12-hLO inh	IMPase inh	PNC inhibitor	HPGD inh	ALDH1A1 block
CC1(C)CCC(C)(C)c2c1ccc(O)c2Cc1c(O)ccc2c1C(C)(C)CCC2(C)C	6.3%	-8.7%[11.4 µM]	/	/	-10.2%	-7.6%[13.5 µM]
C=CCN1C(=O)NC(=O)/C(=C\c2ccc(-c3ccccc3[N+](=O)[O-])o2)C1=O	19.1%	/	/	/	/	22.4µM*
CCC(=NCc1cc(OC)cc(OC)c1)c1c(O)n(C)c(=O)n(C)c1=O	36.1%[38.3 µM]	4.3%	9.7	-11.0	-19.7%	-4.9%
O=C(O)c1cc(O)c(O)c(O)c1	-20.1%	4.7%	/	/	7.08µM*!	2µM*
N[C@H](CP(=O)(O)O)C(=O)O	13.5%	-6.1%	?	/	-3.3%	-2.4%
Cc1cc(/C=C2\C(=O)NC(=O)N(Cc3ccccc3)C2=O)c(C)n1C1CC1	4.1%	/	/	/	/	-8.8%
N[C@@H](Cc1cc(I)c(O)c(I)c1)C(=O)O	-6.9%	-1.4%	/	-0.8	-8.0%	11.2µM*!
CCN(CC)c1ccc(/C=C2\C(=O)NC(=O)N(CC3CCCO3)C2=O)cc1 (configuration not stated)	-1.4%	0.7%	/	?	25.1µM*	0.251µM*
Cc1c(C=O)c2ccccc2n1Cc1ccccc1F	4.6%	/	/	/	/	?
Oc1ccccc1O	-4.6%	-19.7%	4.5	/	17.8µM*	14.1µM*
C[C@H]1C2C=C[C@H]1[C@@H](C(=O)O)[C@@H]2c1c2ccc(=O)c(O)c-2oc2c(O)c(O)ccc12	2.2%	/	/	/	3.55µM*	-4.1%[13.5 µM]
C[C@@]12CC[C@H]3[C@@H](CCC4=CC(=O)CC[C@]43C)[C@H]1CC[C@H]2C(=O)CO	6.6%	-5.3%[25.6 µM]	-5.1[20.6 µM]	/	-6.4%	5.01µM*
CCOC(=O)c1c(-n2c(C)cc(C=C3C(=O)NC(=S)NC3=O)c2C)sc2c1CCCC2	13.4%	?	13.7	?	3.55µM*	7.94µM*
O=C1C2CCCN2C(c2ccncc2)N1c1ccc(Cl)c(Cl)c1 (configuration not stated)	/	-10.9%	-0.8	?	/	20µM*
CC(=O)[O][Hg][c]1ccccc1	33.9%	?	/	/	0.251µM*	0.631µM*
CNC[C@H](O)c1ccc(OC(=O)C(C)(C)C)c(OC(=O)C(C)(C)C)c1	5.6%	6.7%[25.6 µM]	0.1[20.6 µM]	/	3.6%	26.2%[20.9 µM]
S=C=Nc1cccc2ccccc12	7.6%	-7.5%	/	/	?	?
C=CCN1C(=O)NC(=O)/C(=C/c2cc3c4c(c2)CCCN4CCC3)C1=O	5.6%	-4.1%	/	?	14.1µM*	0.891µM*
CC(C)(COCC1CO1)COCC1CO1 (configuration not stated)	14.9%	-4.9%	/	/	-10.0%	1.2%
COc1ccc(OC)c(NC2=NCCS2)c1	3.8%	/	/	/	/	-9.7%
O=C1NC(=O)N(CCC2=CCCCC2)C(=O)/C1=C\c1cccs1	5.9%	-14.8%	/	-85.6*	0.316µM*	1.26µM*
N#CC(Cl)Cl	6.6%	-3.7%	/	/	-10.2%	17.8µM*
N/C(=N\[N+](=O)[O-])N/N=C/c1ccc(O)cc1	0.5%[38.3 µM]	5.2%	-9.5	?	-17.8%	11.9%
CCOC(=O)C(NC(=O)C(Cc1ccc(N(CCCl)CCCl)cc1)NC(C)=O)C(C)C (configuration not stated)	18.6%	/	/	/	/	?
CCOP(=S)(OCC)Oc1ccc2c(C)c(Cl)c(=O)oc2c1	-8.7%	1.6%	/	/	?	?
SMILES	IMPase Li cell	12-hLO inh	IMPase inh	PNC inhibitor	HPGD inh	ALDH1A1 block
CCC(=Nc1ccc(OC)cc1OC)c1c(O)n(C)c(=O)n(C)c1=O	14.9%[38.3 µM]	-1.4%	6.1	0.1	35.5µM*	?
O=S(=O)(NCCO)c1cc[c]([Sb])cc1	5.0%	/	/	/	-1.8%	5.1%[13.5 µM]
COC1=C[C@H]2[C@H]3Cc4ccc(OC)c(O)c4[C@@]2(CCN3C)CC1=O	6.8%	-4.7%	3.5	/	-16.4%	2.7%
O=C(c1ccc2c(=O)n(Cc3ccc4c(c3)OCO4)c(=S)[nH]c2c1)N1CCC2(CC1)OCCO2	9.8%[38.3 µM]	-3.7%	-5.5	29.3	31.6µM*	?
c1ccc([Se]c2c(-c3ccccc3)[se]c3ccccc23)cc1	5.62µM*	0.3%[0.00818 µM]	/	/	-4.1%	9.1%
O=C(Nc1nnc(SCc2ccccc2Cl)s1)C1COc2ccccc2O1 (configuration not stated)	10.6%[38.3 µM]	-1.4%	-1.5	6.1	15.8µM*	?
CC1CC[C@@]2(OC1)O[C@@H]1[C@@H](O)[C@H]3C4CC[C@H]5C[C@@H](O[C@@H]6O[C@H](CO)[C@H](O[C@@H]7O[C@H](CO)[C@@H](O)[C@H](O[C@@H]8OC[C@@H](O)[C@H](O)[C@H]8O)[C@H]7O[C@@H]7O[C@H](CO)[C@@H](O)[C@H](O[C@@H]8O[C@H](CO)[C@@H](O)[C@H](O)[C@H]8O)[C@H]7O)[C@H](O)[C@H]6O)[C@H](O)C[C@]5(C)C4CC[C@]3(C)[C@H]1[C@@H]2C (some centres not stated)	28.3%	-2.3%	20.0	/	2.8%	3.5%
CN(CCc1ccc(Cl)c(Cl)c1)[C@@H]1CCCC[C@@H]1N1CCCC1	-28.1%	/	/	/	/	3.55µM*
CC(=O)NC(Cc1ccc(N(CCCl)CCCl)cc1)C(=O)NC(CC(C)C)C(=O)O (configuration not stated)	-2.0%	/	/	/	/	2.24µM*
c1ccc(NNc2ccccc2)cc1	6.6%	-8.4%	/	/	4.2%	10µM*
CC(=O)Nc1ccccc1C(=O)OCC(=O)c1ccccc1Cl	2.1%	1.1%	/	-21.7	-9.7%	-10.9%
CC(=O)C1=C(O)[C@@H]2[C@@H]3c4c[nH]c5cccc(c45)C[C@@H]3C(C)(C)N2C1=O	26.7%	-28.0%	5.1	/	-18.7%	?
O=C(O)C(Cl)(Cl)Br	-10.3%	-3.3%	/	/	-6.6%	-12.0%
C[C@H]1CCCC(=O)CCC/C=C/c2cc(O)cc(O)c2C(=O)O1	13.8%[38.3 µM]	-18.4%	-3.1	?	14.1µM*!	14.1µM*
CC(=O)[C@H]1CC[C@H]2[C@@H]3CCC4=CC(=O)CC[C@]4(C)[C@H]3CC[C@]12C	5.8%	-7.4%	12.1	55.6	-0.5%	11.2µM*!
O=C1CC(=O)N(c2ccc3c(c2)OCO3)C(=O)N1	16.7%[38.3 µM]	-5.4%	-9.0	-95.0*	-4.5%	-8.1%

Screens (PubChem)
